Assay results taken from PubChem BioAssay (Tox21).
Results filed as inconclusive are left out. Calls of active or inactive are those of the source. Unless noted, the call rests on the fitted dose curve; in most records, active means well fitted curve in the direction sought with a large enough effect in the repeat runs; inconclusive means weak or mixed curves; inactive means no such curve, though single readings can be large; an effect the other way counts as inactive or inconclusive.

Experiments:
[1] = A CellTox Green Cytotoxicity Assay to monitor cytotoxicity in HepG2 cells - 8 hour (AID 1224890); further: nearly all actives have a fitted effect of over 45% in size
Procedure, shortened: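 HepG2 cells were seeded together with the CellTox Green dye at 600 cells/well, left 5 h at 37 C/5% CO2, then given compounds in DMSO. Fluorescence from dye bound to dead-cell DNA was read repeatedly over 40 h of treatment at 37 C.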

[2] = qHTS assay to identify small molecule antagonists of the estrogen receptor alpha (ER-alpha) signaling pathway using the BG1 cell line in the presence of 0.1 nM 17-beta-estradiol - cell viability counter screen (AID 1259241); further: nearly all actives have a fitted effect of over 40% in size; further: potency means the concentration at half of the fitted maximal effect
Procedure, shortened: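 Live-cell protease activity (CellTiter-Fluor fluorescence, 30 min) was read in the same wells after VM7Luc4E2 cells had been exposed to compounds with 0.1 nM 17beta-estradiol for 22 hr at 37C.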

[3] = qHTS assay to identify small molecule antagonists of the androgen receptor (AR) signaling pathway using the MDA cell line in the presence of 0.5 nM R1881 - cell viability counter screen (AID 1259242); further: nearly all actives have a fitted effect of over 45% in size
Procedure, shortened: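 MDA-kb2 cells (human breast carcinoma, stably carrying MMTV-luciferase reporter) were exposed to compounds with 0.5 nM R1881 (final) for 16 hr at 37C, 0% CO2; viability then read as live-cell protease fluorescence (CellTiter-Fluor, 30 min) in the same wells.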

[4] = molecular target: Estrogen receptor (Homo sapiens) (UniProt P03372); test: qHTS assay to identify small molecule antagonists of the estrogen receptor alpha (ER-alpha) signaling pathway using the BG1 cell line in the presence of 0.1 nM 17-beta-estradiol (AID 1259244); further: nearly all actives have a fitted effect of over 50% in size
Procedure, shortened: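 VM7Luc4E2 cells (endogenous full-length ER-alpha, stable 4xERE-luciferase) were grown 5 days in phenol red-free medium with charcoal-stripped FBS, then exposed 22 h at 37C to compounds plus 0.1 nM (final) 17beta-estradiol; ONE-Glo luminescence read-out.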

[5] = qHTS assay to identify small molecule phospholipidosis (PLD) inducers (AID 1259344; active means well fitted curve in the direction sought with a large enough effect; an effect the other way counts as inactive or inconclusive)
Procedure, shortened: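 HepG2 cells, 900/well, treated with compound plus LipidTOX Red for 24 h at 37 C; amiodarone positive and DMSO negative controls. Fixed with paraformaldehyde/Hoechst, then high-content imaging scored LipidTOX pit count and integrated intensity per well and per cell.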

[6] = qHTS assay to identify small molecule HDAC inhibitors (AID 1259364); further: top concentration of the series differs between compounds; nearly all actives have a fitted effect of over 45% in size
Procedure, shortened: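 Wild-type HCT-116 cells were plated overnight, exposed to compounds for 2 h at 37 °C, then given HDAC-Glo class I/II luminogenic reagent for 30 min at room temperature before luminescence was read.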

[7] = qHTS assay to identify small molecule HDAC inhibitors - cell viability counter screen (AID 1259365); further: series mostly up to about 92 µM; nearly all actives have a fitted effect of over 50% in size
Procedure, shortened: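 HCT-116 (wild type), 1,500 cells/well, overnight 37C/5% CO2; compound in DMSO 2hr; CellTiter-Glo 30min RT; luminescence read.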

[8] = qHTS assay to identify small molecule antagonists of the sonic hedgehog signaling (Shh) pathway - cell viability counter screen (AID 1259367); further: nearly all actives have a fitted effect of over 55% in size; further: potency means the concentration at half of the fitted maximal effect
Procedure, shortened: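 NIH/3T3-derived Gli1-Luc reporter cells, 2,000/well, plated 4 hr before compound addition, then stimulated with conditioned medium for 24 hr at 37C. Viability measured in the same wells by CellTiter-Fluor fluorescence, reagent added at 23 hr for 1 hr.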

[9] = qHTS assay to identify small molecule agonists of the sonic hedgehog signaling (Shh) pathway (AID 1259368; calls by dose curve; further: series mostly up to about 92 µM; nearly all actives have a fitted effect of over 15% in size)
Procedure, shortened: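 NIH/3T3-derived 3T3Gli1-Luc cells carrying a stably integrated Gli1 response element–firefly luciferase reporter were plated, left 4 hr at 37 C, then given compounds in DMSO for 24 hr. Luminescence was read 30 min after adding luciferase reagent.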

[10] = qHTS assay to identify small molecule antagonists of the sonic hedgehog signaling (Shh) pathway (AID 1259369; calls by dose curve; further: nearly all actives have a fitted effect of over 45% in size; further: potency means the concentration at half of the fitted maximal effect)
Procedure, shortened: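 NIH/3T3-derived 3T3Gli1-Luc cells with stably integrated Gli1-Luc reporter were preincubated 4hr at 37 C, then given compounds in DMSO plus Shh conditioned medium and incubated 24hr. Firefly luciferase luminescence read after 30min reagent at room temperature.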

[11] = qHTS assay to identify small molecule agonists of the androgen receptor (AR) signaling pathway in the presence of an antagonist - cell viability counter screen (AID 1259379); further: series mostly up to about 92 µM; nearly all actives have a fitted effect of over 25% in size
Procedure, shortened: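 MDA-kb2 human breast carcinoma cells (stable MMTV-luciferase, AR/GR responsive) were seeded 3,000 cells/well, pre-incubated 5 hr at 37C without CO2, then given 3.0uM nilutamide and compounds at 15 concentrations for 16 hr. Viability was read by CellTiter-Fluor fluorescence.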

[12] = qHTS assay to identify small molecule agonists of the estrogen receptor beta (ER-beta) signaling pathway - cell viability counter screen (AID 1259380); further: nearly all actives have a fitted effect of over 30% in size
Procedure, shortened: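 ER-beta-UAS-bla HEK293T cells in medium with 2% charcoal-stripped FBS were preincubated 6 hr at 37C, dosed with compound in DMSO for 16 hr, then after the bla read, CellTiter-Glo was added for 30 min at room temperature; luminescence recorded.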

[13] = qHTS assay to identify small molecule antagonists of the estrogen receptor beta (ER-beta) signaling pathway - cell viability counter screen (AID 1259382); further: series mostly up to about 92 µM; nearly all actives have a fitted effect of over 55% in size
Procedure, shortened: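 ER-beta-UAS-bla HEK293T cells (2,000/well, 2% charcoal-stripped FBS) were pre-incubated 6 hr at 37C, then given compound plus 1nM final 17-beta-estradiol for 16 hr. Viability was read in the same wells by CellTiter-Glo luminescence after 30 min at room temperature.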

[14] = molecular target: Estrogen receptor (Homo sapiens) (UniProt P03372); test: qHTS assay to identify small molecule agonists of the estrogen receptor alpha (ER-alpha) signaling pathway in the presence of an antagonist (AID 1259383; calls by dose curve; further: top concentration of the series differs between compounds; nearly all actives have a fitted effect of over 15% in size)
Procedure, shortened: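 VM7Luc4E2 cells (endogenous full-length ER-alpha, 4×ERE-luciferase) were precultured 5 days in phenol red-free medium with 10% charcoal-stripped FBS, given 10.0nM ICI-182,780 (final), then treated with compounds at 15 concentrations for 22hr at 37C; luminescence read with ONE-Glo.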

[15] = molecular target: Estrogen receptor beta (Homo sapiens) (UniProt Q92731); test: qHTS assay to identify small molecule agonists of the estrogen receptor beta (ER-beta) signaling pathway (AID 1259377; active means well fitted activation curve with a large enough effect in the signal ratio in the repeat runs, not every such curve was filed as active; the % refers to the signal ratio)
Procedure, shortened: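 Beta-lactamase reporter readout: fluorescence of LiveBLAzer B/G FRET substrate after 2 h at room temperature, following 16 h compound treatment of ER-beta-UAS-bla HEK293T cells at 37C in 2% charcoal-stripped FBS medium.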

[16] = molecular target: Estrogen receptor beta (Homo sapiens) (UniProt Q92731); test: qHTS assay to identify small molecule antagonists of the estrogen receptor beta (ER-beta) signaling pathway (AID 1259378; active means well fitted inhibition curve with a large enough effect in the signal ratio in the repeat runs, not every such curve was filed as active; the % refers to the signal ratio)
Procedure, shortened: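 ER-beta-UAS-bla HEK293T cells in 2% charcoal-stripped FBS medium treated with compound plus 1nM final 17-beta-estradiol for 16 hr at 37C. Beta-lactamase reporter read by FRET substrate fluorescence after 2 hours at room temperature.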

[17] = qHTS assay to identify small molecule agonists or antagonists of the thyroid stimulating hormone receptor (TSHR) signaling pathway - wild type cell line counter screen (AID 1259384; calls by dose curve)
Procedure, shortened: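 Wild-type Hek293 cells, 800/well, 18 h at 37C, then compound with Ro20-1724 for 30 min RT. cAMP by HTRF (cAMP-d2/anti-cAMP cryptate), 1 h RT, fluorescence read. 15 concentrations, triplicates.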

[18] = qHTS assay to identify small molecule agonists of the sonic hedgehog signaling (Shh) pathway - cell viability counter screen (AID 1259366); further: nearly all actives have a fitted effect of over 50% in size
Procedure, shortened: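 CellTiter-Fluor fluorescence read-out, 1 hr at 37C, added after 23hr compound exposure. Cells: 3T3 Gli1-Luc, an NIH/3T3 clone with stably integrated Gli1-Luc reporter, plated 4hr before compound.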

Measured: Potency

Chain of Estrogen receptor beta (Homo sapiens) (Q92731 whole entry, looked up): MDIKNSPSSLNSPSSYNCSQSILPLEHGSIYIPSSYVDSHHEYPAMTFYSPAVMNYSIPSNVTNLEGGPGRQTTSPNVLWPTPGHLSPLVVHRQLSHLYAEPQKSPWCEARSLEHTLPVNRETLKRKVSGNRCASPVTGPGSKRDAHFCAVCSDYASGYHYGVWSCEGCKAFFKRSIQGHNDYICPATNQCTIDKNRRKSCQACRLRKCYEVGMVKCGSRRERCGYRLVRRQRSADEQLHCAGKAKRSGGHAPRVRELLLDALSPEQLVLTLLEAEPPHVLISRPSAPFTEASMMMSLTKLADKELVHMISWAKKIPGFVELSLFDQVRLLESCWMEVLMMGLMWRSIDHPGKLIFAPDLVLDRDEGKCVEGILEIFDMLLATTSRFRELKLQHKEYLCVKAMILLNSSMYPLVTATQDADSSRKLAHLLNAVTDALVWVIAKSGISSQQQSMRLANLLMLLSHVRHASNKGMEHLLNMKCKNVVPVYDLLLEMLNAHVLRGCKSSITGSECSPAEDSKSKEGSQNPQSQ
Chain of Estrogen receptor (Homo sapiens) (P03372 whole entry, looked up): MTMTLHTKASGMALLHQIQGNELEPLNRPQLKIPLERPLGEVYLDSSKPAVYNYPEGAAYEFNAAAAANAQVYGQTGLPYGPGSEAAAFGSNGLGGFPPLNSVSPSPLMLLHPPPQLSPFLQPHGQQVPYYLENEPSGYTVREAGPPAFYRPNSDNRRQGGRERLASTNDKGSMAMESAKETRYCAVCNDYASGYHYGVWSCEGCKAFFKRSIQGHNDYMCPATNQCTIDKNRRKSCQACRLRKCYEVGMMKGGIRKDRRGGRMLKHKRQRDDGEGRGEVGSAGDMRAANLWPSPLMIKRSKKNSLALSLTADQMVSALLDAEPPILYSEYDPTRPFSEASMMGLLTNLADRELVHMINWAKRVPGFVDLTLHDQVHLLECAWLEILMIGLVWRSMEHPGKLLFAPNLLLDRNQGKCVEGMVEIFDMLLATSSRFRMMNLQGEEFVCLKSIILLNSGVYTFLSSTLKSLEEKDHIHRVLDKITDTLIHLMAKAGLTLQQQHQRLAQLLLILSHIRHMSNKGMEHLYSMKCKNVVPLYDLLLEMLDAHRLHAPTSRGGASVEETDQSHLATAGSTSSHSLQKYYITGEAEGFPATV

Cc1cc2c(s1)Nc1ccccc1N=C2N1CCN(C)CC1
inactive: [1] | [3] | [4] | [5] | [6] | [7] | [9] | [10] | [11] | [12] | [13] | [14]
active: [2] 13.3 µM | [8] 5.31 µM

CN1CCN(c2c(F)cc3c(=O)c(C(=O)O)cn(CCF)c3c2F)CC1
inactive: [1] | [2] | [3] | [4] | [5] | [6] | [7] | [8] | [9] | [10] | [15] | [16] | [11] | [12] | [13] | [14] | [17]

CCCCC(=O)O[C@]1(C(=O)CO)[C@H](C)C[C@H]2[C@@H]3CCC4=CC(=O)C=C[C@]4(C)[C@@]3(F)[C@@H](O)C[C@@]21C
inactive: [1] | [2] | [3] | [4] | [5] | [6] | [18] | [8] | [10] | [11] | [13] | [14] | [17]

O=C(CCCl)NCc1ccccc1
inactive: [1] | [2] | [3] | [4] | [6] | [7] | [18] | [8] | [9] | [10] | [15] | [16] | [11] | [12] | [13] | [14] | [17]

CC(C)CC(=O)OCc1ccccc1
inactive: [1] | [2] | [3] | [4] | [6] | [7] | [18] | [8] | [9] | [10] | [15] | [16] | [11] | [12] | [13] | [14]

CN1CCN(C2=Nc3ccccc3Oc3ccc(Cl)cc32)CC1
inactive: [1] | [2] | [3] | [4] | [5] | [6] | [7] | [9] | [15] | [16] | [11] | [12] | [13] | [14] | [17]
active: [10] 6.68 µM

CCN(CC)CC1CCCCN1CC(=O)N1c2ccccc2C(=O)Nc2cccnc21 (centres undefined)
inactive: [1] | [2] | [3] | [4] | [5] | [6] | [7] | [8] | [10] | [15] | [16] | [11] | [12] | [13] | [14] | [17]

CC(=O)OC1C2(C)CCC(C2)C1(C)C (centres undefined)
inactive: [1] | [2] | [3] | [4] | [6] | [7] | [18] | [8] | [9] | [10] | [15] | [16] | [11] | [13] | [14] | [17]

CO[Si](C)(C)OC
inactive: [1] | [2] | [3] | [4] | [6] | [7] | [18] | [8] | [9] | [10] | [15] | [16] | [11] | [12] | [13] | [14] | [17]

CN1CCN(c2c(F)cc3c(=O)c(C(=O)O)cn4c3c2SCC4)CC1
inactive: [1] | [2] | [3] | [4] | [5] | [6] | [7] | [18] | [10] | [15] | [16] | [11] | [13] | [14] | [17]

CCOC(=O)C1CC(=O)C(=C(O)C2CC2)C(=O)C1 (centres undefined)
inactive: [1] | [2] | [3] | [4] | [6] | [7] | [18] | [8] | [9] | [10] | [15] | [16] | [11] | [13] | [14] | [17]

CCOc1ccc(OCC)c(Cl)c1
inactive: [1] | [2] | [3] | [4] | [6] | [7] | [18] | [8] | [9] | [10] | [15] | [16] | [11] | [12] | [13] | [14] | [17]

CC(=O)N(CC(O)CN(C(C)=O)c1c(I)c(C(=O)NCC(O)CO)c(I)c(C(=O)NCC(O)CO)c1I)c1c(I)c(C(=O)NCC(O)CO)c(I)c(C(=O)NCC(O)CO)c1I (centres undefined)
inactive: [1] | [2] | [3] | [4] | [5] | [6] | [7] | [9] | [10] | [15] | [16] | [11] | [12] | [13] | [14] | [17]

O=C(Cl)c1cccc([N+](=O)[O-])c1
inactive: [1] | [2] | [3] | [4] | [6] | [7] | [18] | [8] | [9] | [10] | [15] | [16] | [11] | [12] | [13] | [14] | [17]

C[C@]12CCC(=O)C=C1CC[C@@H]1[C@@H]2CC[C@@]2(C)[C@H]1CC[C@]2(O)C(=O)CO
inactive: [1] | [2] | [3] | [4] | [5] | [6] | [18] | [10] | [11] | [13] | [14] | [17]

CO[C@@]1(NC(=O)CSCC#N)C(=O)N2C(C(=O)O)=C(CSc3nnnn3C)CS[C@@H]21
inactive: [1] | [2] | [3] | [4] | [5] | [6] | [7] | [10] | [15] | [16] | [11] | [12] | [13] | [14]
